The text below walks through data of PubChem BioAssay (NCATS).

Inconclusive results are not listed. Activity calls are given as the source filed them. Calls follow the shape of the dose curve; as a rule, active = well fitted curve in the direction sought with a large enough effect; inconclusive = small, poorly fitted or top-dose-only effect, or another doubt; inactive = no such curve, though single readings can be large or run the other way.

Chain of phosphoglycerate mutase (Leishmania major) (Q4Q090 1-553): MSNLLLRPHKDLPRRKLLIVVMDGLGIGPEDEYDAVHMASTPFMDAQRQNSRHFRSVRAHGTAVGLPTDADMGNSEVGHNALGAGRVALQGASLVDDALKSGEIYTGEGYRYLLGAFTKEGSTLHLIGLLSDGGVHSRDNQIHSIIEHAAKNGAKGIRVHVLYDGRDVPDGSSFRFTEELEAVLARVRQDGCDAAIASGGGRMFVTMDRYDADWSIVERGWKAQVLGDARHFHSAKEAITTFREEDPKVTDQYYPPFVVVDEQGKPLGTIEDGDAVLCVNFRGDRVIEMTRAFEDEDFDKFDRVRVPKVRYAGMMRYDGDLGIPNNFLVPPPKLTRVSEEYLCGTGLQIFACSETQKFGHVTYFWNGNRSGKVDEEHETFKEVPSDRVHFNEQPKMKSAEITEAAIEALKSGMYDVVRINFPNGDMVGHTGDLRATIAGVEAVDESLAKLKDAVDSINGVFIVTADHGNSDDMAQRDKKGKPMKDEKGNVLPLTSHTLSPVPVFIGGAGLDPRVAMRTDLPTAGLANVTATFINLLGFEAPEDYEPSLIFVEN

The target of the test is phosphoglycerate mutase (Leishmania major) (UniProt Q4Q090). Kind of test: qHTS Validation Assay to Find Inhibitors of Phosphoglycerate Mutase (AID 504548). The conditions noted are these: biochemical enzyme activity; series mostly up to 57.5 µM. The text has this:
NIH Molecular Libraries Probe Production Network [MLPCN]
NIH Chemical Genomics Center [NCGC]
PI Name: Malcolm Walkinshaw, University of Edinburgh
Several species of the Trypanosomatidae family of parasitic protozoans cause a spectrum of diseases throughout the tropical and subtropical world. Sleeping sickness, caused by two subspecies of Trypanosoma brucei, is endemic to areas of sub-Saharan Africa, while Chagas disease, a manifestation of Trypanosoma cruzi infection, is prevalent throughout Central and South America. In addition, many species of Leishmania are responsible for a range of cutaneous and visceral diseases, causing ulcers, destructive lesions and kalaazar, a lethal infection of the viscera. Collectively, these organisms infect 30 million people worldwide (~500 million live in endemic areas), and account for ~130,000 deaths annually. Given their debilitating and prevalent nature, trypanosomatid parasites impose a heavy medical, economic and social burden on entire populations, primarily in the developing world. The problem is further exacerbated by the fact that existing treatments have progressed little in the past 50 years, and current drugs show high toxicity and poor efficacy.
Blood-stream stages of T. brucei are entirely dependent on glycolysis as a source of ATP, and the tricarboxylic acid cycle and oxidative phosphorylation are both repressed. Glycolysis in axenically cultured T. cruzi, representing the intracellular pathogenic stage, is also essential for these parasites. […] Previous studies have shown that the glycolytic enzyme, phosphoglycerate mutase (PGAM), is a viable target for drugs to kill these parasites. […] Furthermore, the cobalt centers present within PGAM are only found in trypanosomatid and plant PGAMs, and are known to be required for activity, thereby providing an additional target. Moreover, trypanosomatid PGAMs are completely different from the enzyme that performs the same function in humans: the parasite and host enzymes share no structural or even mechanistic features; specificity is therefore unlikely to be an issue.
NCGC Assay Protocol Summary:
Briefly, 3ul of substrate buffer (all columns) are dispensed into Greiner white solid bottom 1536-well assay plates. Compounds are then transferred via Kalypsys pin tool equipped with 1536-pin array (10nl slotted pins, V&P Scientific, San Diego, CA). Following addition of compound, 1ul of Lm PGAM (1.25nM final concentration, columns […]) is added to initiate the reaction; columns 3-4 receive only TEA buffer as negative controls. The plates are then incubated at room temperature for 45 minutes. Kinase-GloPlus reagent is added (2ul) and plates incubated for 10 minutes, before being transferred to a ViewLux high-throughput CCD imager (PerkinElmer) wherein single end-point measurements of luminescence are acquired using a clear filter. All reagents are diluted in an assay buffer consisting of 100 mM TEA (pH 7.6), 5 mM MgCl2 and 0.01% Tween-20.
On the technique in general: qHTS replaces the single test concentration by a dilution series.
For the compound `O=c1[nH]c2ccccc2n1CCCN1CCC(n2c(=O)[nH]c3cc(Cl)ccc32)CC1`, the call was inactive. In the case of `N#CC(C#N)=Cc1ccc(O)c(O)c1`, the compound was called inactive. Take `CNCC(O)c1ccc(O)cc1` (centres undefined): the result was inactive. As for `c1ccc(C2CC2)c(OCC2=NCCN2)c1`, the entry is “inactive”. Take `Cc1cccc(C)c1NC(=O)CN1CCCC1=O`: the result was inactive. With `C=C(C)[C@H]1Cc2c(ccc3c2O[C@@H]2COc4cc(OC)c(OC)cc4[C@@H]2C3=O)O1`, the result was inactive.

For the compound `Fc1ccc(C(OCCN2CCN(CCCc3ccccc3)CC2)c2ccc(F)cc2)cc1`, the call was inactive. Regarding `CC[C@@H](CO)NC(=O)[C@@H]1C=C2c3cccc4[nH]cc(c34)C[C@H]2N(C)C1`, the call was inactive.

Turning to `CC(O)(CS(=O)(=O)c1ccc(F)cc1)C(=O)Nc1ccc(C#N)c(C(F)(F)F)c1` (centres undefined), the call was inactive.

As to `CC(CCc1ccccc1)NC(C)C(O)c1ccc(O)cc1` (centres undefined), the call was inactive. Regarding `c1ccc2c(c1)OCC(C1=NCCN1)O2` (centres undefined), the result was inactive. As for `Cc1cccc(C)c1NC1=NCCCS1`, the entry is “inactive”.

With `O=C1NCN(c2ccccc2)C12CCN(CC1COc3ccccc3O1)CC2` (centres undefined), the compound was called inactive.

`Cc1ncc(CNC(=O)N(CCCl)N=O)c(N)n1`: the outcome was inactive.

Take `CC(=O)[C@H]1CC[C@H]2[C@@H]3CC[C@H]4C[C@H](O)CC[C@]4(C)[C@H]3C(=O)C[C@]12C`: the compound was classed as inactive. Next, `CN1C[C@H](CNC(=O)OCc2ccccc2)C[C@@H]2c3cccc4c3c(cn4C)C[C@H]21`: “inactive”; `CC(=O)[C@H]1CC[C@H]2[C@@H]3CC[C@H]4C[C@](C)(O)CC[C@]4(C)[C@H]3CC[C@]12C`: “inactive”; `CC[C@@H](CO)NC(=O)[C@@H]1C=C2c3cccc4c3c(cn4C)C[C@H]2N(C)C1`: “inactive”.

As for `NCC1(CC(=O)O)CCCCC1`, the compound was classed as inactive. With `CCCN1CCC[C@@H]2Cc3nc(N)ncc3C[C@H]21`, the compound was classed as inactive.

As to `COC[C@H]1OC(=O)c2coc3c2[C@@]1(C)C1=C(C3=O)C2CCC(=O)[C@@]2(C)C[C@H]1OC(C)=O` (some centres undefined), the call was inactive.

Regarding `COc1ccccc1N1CCNCC1`, the outcome was inactive. Consider `NN=C(N)N`, for which the outcome was inactive. Consider `O=c1[nH]c2ccccc2n1C1CCN(CCCC(c2ccc(F)cc2)c2ccc(F)cc2)CC1`, for which the compound was classed as inactive.

As for `NCC(CC(=O)O)c1ccc(Cl)cc1` (centres undefined), the compound was classed as inactive. Next, `CCCC(C)(COC(N)=O)COC(=O)NC(C)C` (centres undefined): “inactive”; `CCC1(C2=NCCN2)Cc2ccccc2O1` (centres undefined): “inactive”; `Cc1ccc(S(=O)(=O)N[C@@H](CCCCN)C(=O)CCl)cc1`: “inactive”.

Turning to `Nc1ccncc1`, the outcome was inactive. `CCCN1CCC[C@@H]2Cc3[nH]ncc3C[C@H]21`: the compound was called inactive.

In the case of `COc1ccc(C(CN(C)C)C2(O)CCCCC2)cc1` (centres undefined), the outcome was inactive. As for `NCC(O)c1ccc(O)cc1` (centres undefined), the entry is “inactive”. For `CC(C)=CCOc1c2occc2cc2ccc(=O)oc12`, the compound was called inactive. As for `C[C@@H]1O[C@@H](O[C@H]2C[C@@H](O)[C@]3(CO)[C@H]4[C@H](O)C[C@]5(C)[C@@H](C6=CC(=O)OC6)CC[C@]5(O)[C@@H]4CC[C@]3(O)C2)[C@H](O)[C@H](O)[C@H]1O`, the outcome was inactive.
